Over roughly 1,600 compounds, “plate-normalized OD600 growth (mean of duplicates)” has its median near 0.31; the lowest 2% begin near 0.23. The list comes from a sample in which the lowest values are over-represented; it also holds similar structures and randomly drawn compounds.
System: Escherichia coli BW25113
Experiment: plate-normalized OD600 growth (mean of duplicates) (OD600 (normalized)); higher = more growth (less inhibition)
Conditions: 10 µM
Experimental: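 E. coli BW25113 in LB (100 µl, 96-well, no shaking) was exposed to 10 µM of each compound (here the ChemBridge subset of a ~30,000-member library) and grown at 37°C for 24 h or 15°C for 48 h, in duplicate. Growth was read as OD600 and the duplicate ODs were normalized across screening plates to correct plate-to-plate variation.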

SMILES	plate-normalized OD600 growth (temperature: 15°C, 48 h)	plate-normalized OD600 growth (temperature: 37°C, 24 h)
CC(=O)NC(C)(CC(=O)c1ccccc1)c1ccccc1 (stereo not drawn)	0.227	0.639
Cc1cc(C)n(-c2nc(-c3ccc(F)cc3)cs2)n1	0.254	0.625
CC(C)(C)C(=O)ON1C(=O)c2ccccc2C1=O	0.25	0.616
N#Cc1ccc(-c2cccs2)[nH]c1=O	0.236	0.644
CCN(CC)CCCOc1ccc([N+](=O)[O-])cc1	0.246	0.624
CCOc1ccc(Nc2nc(-c3ccc(CC(C)C)cc3)cs2)cc1	0.223	0.624
Cc1[nH]n(-c2ccccc2)c(=O)c1C=O	0.224	0.605
C=CCNc1nc(-c2ccncc2)cs1	0.236	0.589
Clc1ccc(-c2csc(Nc3ccc4c(c3)OCO4)n2)cc1	0.24	0.61
COc1ccc(Cl)cc1NC(=O)c1ccccc1Br	0.222	0.627
CC1CCC2(CC1)C(C#N)C(=O)NC(=O)C2C#N (stereo not drawn)	0.244	0.615
COc1cc(OC)cc(C(=O)Nc2cccc(C)c2C)c1	0.253	0.63
COc1ccc(C(C)=O)cc1Cc1c(O)nc(SC)[nH]c1=O	0.247	0.629
CCCCOc1ccc(CN2CCC(O)CC2)cc1	0.272	0.664
O=C(Nc1ccc(Br)cc1)c1cccnc1	0.244	0.633
O=S(=O)(c1ccc(Cl)c(Cl)c1)N1CCCCC1	0.252	0.619
Nc1nc2sc3c(c2cc1C(=O)N1CCOCC1)CCCC3	0.253	0.625
O=C(c1ccccc1[N+](=O)[O-])N1CCN(C(c2ccccc2)c2ccccc2)CC1	0.259	0.627
COc1cccc(N2CCN(C3C4CC5CC(C4)CC3C5)CC2)c1 (stereo not drawn)	0.291	0.627
O=[N+]([O-])c1ccc(-c2nnc(-c3ccccc3Cl)o2)cc1	0.244	0.601
c1cc2cn[nH]c2cc1NC1CCCCCC1	0.233	0.604
CC(=O)Nc1ccc(S(=O)(=O)N2CCN(C)CC2)cc1	0.258	0.646

SMILES	plate-normalized OD600 growth (temperature: 15°C, 48 h)	plate-normalized OD600 growth (temperature: 37°C, 24 h)
Nc1ccc(Cl)cc1SCC(=O)O	0.242	0.599
CC1(C)CC(=O)C2=C(C1)Nc1ccccc1NC2c1ccccc1F (stereo not drawn)	0.25	0.618
CC1(C)CC(=O)C2=C(C1)Nc1ccccc1NC2c1cc2c(cc1[N+](=O)[O-])OCO2 (stereo not drawn)	0.225	0.606
Cc1ccc(OCCCNC(C)(C)C)cc1	0.244	0.608
O=C(O)c1ccc(S(=O)(=O)c2ccc(O)cc2)cc1	0.247	0.592
COc1ccc(NCc2ccc(Cl)cc2Cl)cc1OC	0.22	0.625
Cc1ccsc1CN1CCN(c2ccc([N+](=O)[O-])cc2)CC1	0.256	0.634
CCOc1ccc(C(=O)c2ccc([N+](=O)[O-])cc2Cl)cc1	0.265	0.637
O=C(/C=C/c1ccc(-c2ccc(F)cc2)o1)c1cccs1	0.253	0.617
CCOC(=O)N1CCN(Cc2ccc(N(C)C)cc2)CC1	0.219	0.58
N#CC1=C(N)OC2=C(C(=O)CCC2)C1c1cccnc1 (stereo not drawn)	0.238	0.629
Cc1ccc(NC(=O)c2c(O)c3ccccc3[nH]c2=O)c(C)c1	0.27	0.648
N#CSc1cnc(NC2CCCCC2)s1	0.254	0.611
CC1=C(C#N)C(c2cccnc2)C2=C(CC(c3ccc(Cl)cc3)CC2=O)N1 (stereo not drawn)	0.225	0.623
COc1ccc(-c2csc(N)n2)cc1Br	0.26	0.647
Cc1ccc(C2C(C#N)=C(N)Oc3n[nH]c(C)c32)s1 (stereo not drawn)	0.246	0.658
COc1ccc(CNCCC2CCOC(C)(C)C2)cc1 (stereo not drawn)	0.263	0.65
Cc1ccc(S(=O)(=O)CCSc2cccc(C(=O)Nc3ccccc3)c2)cc1	0.243	0.633
CCC1CCCCN1C(=O)c1cccs1 (stereo not drawn)	0.225	0.613
Cc1ccc(-c2nc3ccccc3[nH]2)cc1N	0.222	0.616
N#CCCS(=O)(=O)c1ccc(Br)cc1	0.258	0.63
c1ccc(OCCCCN2CCCCC2)cc1	0.241	0.621

SMILES	plate-normalized OD600 growth (temperature: 15°C, 48 h)	plate-normalized OD600 growth (temperature: 37°C, 24 h)
N#CC1=C(N)Oc2cc(N)ccc2C1c1ccc(Br)s1 (stereo not drawn)	0.262	0.636
Cc1cccc(NC(=O)COc2ccc(C)c(C)c2)c1	0.237	0.601
CCC1CCCCN1C(=O)c1cccc([N+](=O)[O-])c1C (stereo not drawn)	0.247	0.612
Cc1nc(N)sc1-c1csc(Nc2ccc(O)cc2)n1	0.239	0.621
CN(CCc1ccccn1)Cc1ccc(Cl)c(Cl)c1	0.222	0.622
CC(=O)c1sc(Nc2ccc(Oc3ccccc3)cc2)nc1C	0.223	0.607
CN1CCN(C(=O)CC(c2ccccc2)c2ccccc2)CC1	0.253	0.62
C=CCOc1ccccc1CN1CCCN(C)CC1	0.217	0.595
c1ccc2c(c1)CCN(Cc1ccncc1)C2	0.236	0.651
COc1ccc(N/C=C(/c2cc(O)ccc2O)[N+](=O)[O-])cc1	0.255	0.624
CC(=O)c1c(C)[nH]n(-c2ccccc2)c1=O	0.252	0.618
CC1(C)CC(=O)C2=C(C1)Nc1ccccc1NC2c1ccc(Br)cc1 (stereo not drawn)	0.275	0.627
CCCN1CCC(NCCc2ccccc2OC)CC1	0.252	0.619
O=C(NC1CCCCCC1)c1ccc([N+](=O)[O-])cc1	0.212	0.629
CCOC(=O)N1CCN(Cc2ccccc2Cl)CC1	0.244	0.621
CCN(CC)CCOc1ccccc1Br	0.233	0.621
O=C(NCC1CCCO1)c1ccc2c(c1)OCO2 (stereo not drawn)	0.243	0.615
CCc1ccc(-c2csc(Nc3cccc(OC)c3)n2)cc1	0.222	0.604
O=C1c2cccc([N+](=O)[O-])c2C(=O)N1n1cnnc1	0.258	0.629
NNC(=O)c1cc(-c2ccc([N+](=O)[O-])cc2)nc2ccccc12	0.251	0.647
Cc1ccccc1CN(C)C1CCN(C)CC1	0.256	0.628
COc1ccc(S(=O)(=O)N2CCN(Cc3cccc(F)c3)CC2)cc1	0.245	0.614

SMILES	plate-normalized OD600 growth (temperature: 15°C, 48 h)	plate-normalized OD600 growth (temperature: 37°C, 24 h)
O=C(Nc1ccc(Cl)cc1)c1ccccc1Br	0.264	0.633
C=C(C)CN(CC)C1CCN(C(C)=O)CC1	0.226	0.627
O=C(O)c1ccc(NS(=O)(=O)c2cccc(C(=O)Nc3ccccc3)c2)cc1	0.245	0.603
Cc1ccc(CN(C)CCc2ccccn2)cc1	0.272	0.619
Cc1ccc(NCc2ccc([N+](=O)[O-])cc2)cc1C	0.237	0.605
CCN(CC)C(=O)c1ccc([N+](=O)[O-])o1	0.247	0.627
NCC(=O)Nc1ccc(Br)cc1	0.227	0.606
O=C(Nc1cccc([N+](=O)[O-])c1)c1cc(S(=O)(=O)Nc2ccccc2)ccc1Cl	0.256	0.621
Cc1ccccc1OCCCCN1CCCCC1	0.265	0.623
O=[N+]([O-])c1ccccc1CNC1C2CC3CC(C2)CC1C3 (stereo not drawn)	0.238	0.612
Cc1cc(C)n(C(=O)c2ccc(Cl)cc2)n1	0.256	0.636
O=C1CCCc2occ(-c3ccc([N+](=O)[O-])cc3)c21	0.253	0.634
CSc1nc(C)c(C(C)=O)cc1C#N	0.244	0.621
O=C(O)CSc1cccc(C(=O)Nc2ccc(Br)cc2)c1	0.249	0.611
COc1cccc(OC)c1C(=O)N1CCN(Cc2cccc([N+](=O)[O-])c2)CC1	0.266	0.645
Cc1ccccc1C(=O)Nc1ccc(Br)cc1	0.282	0.631
[O-][n+]1onc2c(-c3ccccc3)nnc(-c3ccccc3)c21	0.254	0.616
COc1cccc(NC(=O)c2cccc(I)c2)c1	0.244	0.596
CCCCOC(=O)Nc1nnc(CCc2ccccc2)s1	0.265	0.623
CCN1CCN(C/C=C/c2ccccc2)CC1	0.28	0.634
O=C(Nc1ccccc1NC(=O)c1ccccc1F)c1ccccc1F	0.263	0.627
Cc1cc(C)c(S(=O)(=O)Nc2cc(C)on2)c(C)c1	0.243	0.612

SMILES	plate-normalized OD600 growth (temperature: 15°C, 48 h)	plate-normalized OD600 growth (temperature: 37°C, 24 h)
Cc1cc([N+](=O)[O-])nn1CC(=O)NCC(C)C	0.264	0.617
CC1(C)CC(=O)C2=C(C1)Nc1ccccc1NC2c1ccc([N+](=O)[O-])s1 (stereo not drawn)	0.231	0.604
COc1ccc(-c2cn3ccccc3n2)cc1F	0.229	0.633
O=C(O)CSc1ccc(Br)cc1	0.222	0.609
N#CCCN(CCN1CCCC1)S(=O)(=O)c1cccc2nsnc12	0.253	0.624
CC(=O)N1c2ccccc2NC2=C(C(=O)CC(C)(C)C2)C1c1cccn1C (stereo not drawn)	0.253	0.612
CCCc1noc2c1C(=O)CC(C)(C)C2	0.261	0.622
COc1ccc(NC(=O)Nc2ccc(F)c(Cl)c2)cc1	0.283	0.58
CCN(CC)CCCOc1ccc(C)cc1	0.255	0.632
COc1ccc(CN2CCCN(C)CC2)c(OC)c1	0.25	0.619
N#Cc1c(N)nc2c(c1-c1ccco1)CCCCCC2	0.249	0.615
O=C(CC1Nc2ccccc2NC1=O)Nc1ccccc1 (stereo not drawn)	0.24	0.597
Cc1nonc1NC(=O)Nc1ccncc1	0.18	0.615
CN(C)c1ccc(CN2CCc3c([nH]c4ccccc34)C2)cc1	0.275	0.622
CCCn1c(SCCC(=O)O)nc2ccccc21	0.257	0.621
CN(C)c1nc(N)nc(-c2ccco2)n1	0.226	0.632
COc1ccc(NCc2ccc(C)s2)cc1OC	0.244	0.604
COc1ccc(CNC2C3CC4CC(C3)CC2C4)c(OC)c1 (stereo not drawn)	0.224	0.615
CCN(C(=O)Cc1ccccc1)C1CCCCC1	0.221	0.606
CC1CCCC(C)N1C(=O)c1ccc(Br)cc1 (stereo not drawn)	0.25	0.617
c1ccc(CCCN2CCOCC2)cc1	0.251	0.615

Reference: the supplement of paper PMC4371806
